# Data as given in the supplement of paper PMC9262897, “Low-cost anti-mycobacterial drug discovery using engineered E. coli” (Nature Communications, 2022).
# Structures can show the parent of a compound that is named as a salt. ± gives the standard deviation of the averaged measurements.
# Assays:
# Assay in all cases: growth (OD600 after 10 h); higher = more growth (less inhibition)
# [1] = tested on: E. coli TESEC Alr+ wild-type control; settings: compound 0.1 mM; raw OD600 reference: median of DMSO wells 0.241, cell-free background 0.041
# Description: (§1)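 TESEC Mtb Alr E. coli, or the Alr+ wild-type control, in 384-well plates with Prestwick library compounds at 0.1 mM and 1% DMSO, across arabinose induction levels of 1E3 to 1E7 nM. Growth is read as OD600 after 10 h at 37 °C in triplicate biological replicates.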
# E. coli TESEC Mtb Alr [2] = settings: compound 0.1 mM
# Description: as §1
# E. coli TESEC Mtb Asd = settings: compound 0.1 mM
# Description: (§2)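 TESEC E. coli strains in which the native enzyme is deleted and replaced by arabinose-inducible Mtb Asd, DapB, CysH or TrpD, each grown in its selective medium. Strains were screened against the Prestwick library at 0.1 mM and 1% DMSO in 384-well format at low and high arabinose induction. Growth is read as OD600 after 10 h in triplicate.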
# E. coli TESEC Mtb DapB = settings: compound 0.1 mM
# Description: as §2
# E. coli TESEC Mtb Alr [3] = settings: compound 0.1 mM; remark: listed apart in the source
# Description: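 TESEC Mtb Alr E. coli (ΔaraC ΔtolC ΔentC Δalr ΔdadX, arabinose-inducible Mtb Alr) or the Alr+ wild-type control strain, grown in defined M9-fructose medium without D-alanine in 96-well plates with Prestwick library compounds at 0.1 mM and 1% DMSO. Low Alr induction is 0.1 µM arabinose and high induction is 10 mM arabinose.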
# [4] = arabinose 1000 nM, raw OD600 reference: median of DMSO wells 0.294, cell-free background 0.041
# [5] = arabinose 10000 nM, raw OD600 reference: median of DMSO wells 0.264, cell-free background 0.041
# [6] = arabinose 100000 nM, raw OD600 reference: median of DMSO wells 0.201, cell-free background 0.041
# [7] = arabinose 1000000 nM, raw OD600 reference: median of DMSO wells 0.193, cell-free background 0.041
# [8] = arabinose 10000000 nM, raw OD600 reference: median of DMSO wells 0.146, cell-free background 0.041
# [9] = arabinose induction (level): High, raw OD600 reference: median of DMSO wells 0.331, cell-free background 0.041
# [10] = arabinose induction (level): Low, raw OD600 reference: median of DMSO wells 0.417, cell-free background 0.041
# [11] = arabinose induction (level): High, raw OD600 reference: median of DMSO wells […], cell-free background 0.041
# [12] = arabinose induction (level): Low, raw OD600 reference: median of DMSO wells 0.227, cell-free background 0.041
# [13] = arabinose 100 nM, raw OD600 reference: median of DMSO wells 0.413, cell-free background 0.052
# [14] = arabinose 10000000 nM, raw OD600 reference: median of DMSO wells […], cell-free background 0.052
Compound,growth [1],growth (E. coli TESEC Mtb Alr [2]; [4]),growth (E. coli TESEC Mtb Alr [2]; [5]),growth (E. coli TESEC Mtb Alr [2]; [6]),growth (E. coli TESEC Mtb Alr [2]; [7]),growth (E. coli TESEC Mtb Alr [2]; [8]),growth (E. coli TESEC Mtb Asd; [9]),growth (E. coli TESEC Mtb Asd; [10]),growth (E. coli TESEC Mtb DapB; [11]),growth (E. coli TESEC Mtb DapB; [12]),growth (E. coli TESEC Mtb Alr [3]; [13]),growth (E. coli TESEC Mtb Alr [3]; [14])
CC(C)(C)NCC(O)c1cc(Cl)c(N)c(Cl)c1 (configuration not stated) [Clenbuterol hydrochloride],0.226 ± 0.0046,0.292 ± 0.0084,0.246 ± 0.005,0.252 ± 0.011,0.215 ± 0.005,0.157 ± 0.0026,0.35 ± 0.0059,0.231 ± 0.031,0.185 ± 0.011,0.191 ± 0.0053,0.398 ± 0.011,0.355 ± 0.024
CCN(C(C)=O)c1cccc(-c2ccnc3c(C#N)cnn23)c1 [Zaleplon],0.205 ± 0.0057,0.259 ± 0.0063,0.238 ± 0.004,0.205 ± 0.028,0.154 ± 0.0051,0.132 ± 0.0056,0.243 ± 0.034,0.307 ± 0.086,0.179 ± 0.013,0.201 ± 0.0029,0.411 ± 0.012,0.298 ± 0.011
O=C1CC[C@@]2(O)[C@H]3Cc4ccc(O)c5c4[C@@]2(CCN3CC2CC2)[C@H]1O5 [Naltrexone hydrochloride dihydrate],0.242 ± 0.0065,0.279 ± 0.022,0.2685 ± 0.0019,0.173 ± 0.023,0.175 ± 0.0025,0.139 ± 0.0097,0.224 ± 0.013,0.443 ± 0.05,0.193 ± 0.0052,0.219 ± 0.048,0.4315 ± 0.0022,0.335 ± 0.0091
CN[C@@H]1C[C@@H](c2ccc(Cl)c(Cl)c2)c2ccccc21 [Indatraline hydrochloride],0.0397 ± 0.00076,0.0417 ± 0.00046,0.0413 ± 0.00055,0.0425 ± 0.0013,0.03897 ± 0.00015,0.0445 ± 0.002,0.0513 ± 0.0011,0.0522 ± 0.0001,0.052 ± 0.0016,0.05117 ± 0.00042,0.24 ± 0.15,0.0505 ± 0.00096
CC(C)c1c(CN(C)C(C)Cc2ccccc2)n(C)n(-c2ccccc2)c1=O (configuration not stated) [Famprofazone],0.219 ± 0.0093,0.279 ± 0.013,0.27 ± 0.014,0.154 ± 0.0078,0.131 ± 0.0042,0.154 ± 0.0085,0.425 ± 0.02,0.486 ± 0.087,0.202 ± 0.0043,0.236 ± 0.04,0.406 ± 0.0053,0.269 ± 0.0074
C=CCN1CC[C@]23c4c5ccc(O)c4O[C@H]2C(=O)CC[C@@]3(O)[C@H]1C5 [Naloxone hydrochloride],0.244 ± 0.012,0.266 ± 0.026,0.27 ± 0.016,0.192 ± 0.021,0.178 ± 0.0076,0.137 ± 0.0051,0.295 ± 0.066,0.498 ± 0.028,0.202 ± 0.0047,0.255 ± 0.059,0.419 ± 0.0087,0.317 ± 0.026
